Data taken from PubChem BioAssay AID1159580 (chemical genetic matrix, 2015).
Values joined by “and” are separate entries in the source; they are usually repeats but may differ in a detail not shown here. Identical values can stand only once. In all, about 5,500 compounds went through this assay and about 2,000 (36%) were called active. Another 18% or so got no clear call; they are omitted. Cut-off read from the data, not from the text of the source: active = normalized growth mostly below about 0.91 (no sharp cut-off); inconclusive = no clear call, values can overlap the other calls; inactive = mostly above about 0.92. Some of the results follow.

Assay: chemical genetic growth profiling, strain panel (AID 1159580);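 note: tested at 20 µM; growth read once vehicle control cultures reached saturation at 30 °C; 1 = growth at the plate median or of vehicle wells; lower values mean less growth of the strain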
Settings: S. cerevisiae deletion strains, growth OD

Measured: normalized growth

O=C(O)c1ccc(S(=O)(=O)N(Cl)Cl)cc1
inactive: locus YAL013W, strain DEP1, active compounds read low 1 | locus YAL021C, strain ccr4, active compounds read low 1 | locus YAL026C, strain drs2, active compounds read low 0.962 | locus YAL030W, strain snc1, active compounds read low 0.994 | locus YBL061C, strain skt5, active compounds read low 0.975 | locus YBR009C, strain hhf1, active compounds read low 0.925 | locus YBR021W, strain FUR4, active compounds read low 0.987 | locus YBR023C, strain chs3, active compounds read low 1 | locus YBR171W, strain sec66, active compounds read low 0.969 | locus YBR229C, strain ROT2, active compounds read low 1 | locus YBR231C, strain swc5, active compounds read low 0.995 | locus YBR279W, strain paf1, active compounds read low 0.992 | locus YCL011C, strain gbp2, active compounds read low 0.977 | locus YCL016C, strain dcc1, active compounds read low 1 | locus YCL029C, strain bik1, active compounds read low 1.01 | locus YCL061C, strain MRC1, active compounds read low 0.933 | locus YCL069W, strain vba3, active compounds read low 0.988 | locus YCR088W, strain abp1, active compounds read low 0.998 | locus YDL005C, strain med2, active compounds read low 0.996 | locus YDL035C, strain GPR1, active compounds read low 0.989 | locus YDL040C, strain nat1, active compounds read low 0.992 | locus YDL074C, strain BRE1, active compounds read low 0.98 | locus YDL101C, strain DUN1, active compounds read low 1 | locus YDL185W, strain tfp1, active compounds read low 1.01 | locus YDL192W, strain arf1, active compounds read low 1.03 | locus YDR001C, strain nth1, active compounds read low 0.978 | locus YDR069C, strain doa4, active compounds read low 1.02 | locus YDR101C, strain arx1, active compounds read low 1.02 | locus YDR137W, strain rgp1, active compounds read low 1.01 | locus YDR150W, strain NUM1, active compounds read low 1 | locus YDR159W, strain sac3, active compounds read low 0.98 | locus YDR162C, strain NBP2, active compounds read low 1 | locus YDR195W, strain ref2 0.996 | locus YDR297W, strain sur2, active compounds read low 0.988 | locus YDR318W, strain mcm21, active compounds read low 1.01 | locus YDR334W, strain swr1, active compounds read low 0.97 | locus YDR335W, strain msn5, active compounds read low 0.987 | locus YDR388W, active compounds read low 1.02 | locus YDR392W, strain spt3, active compounds read low 0.939 | locus YDR502C, strain sam2, active compounds read low 1.04 | locus YEL003W, strain gim4, active compounds read low 0.964 | locus YEL037C, strain rad23, active compounds read low 0.962 | locus YEL061C, strain CIN8 (second series), active compounds read low 0.975 | locus YEL061C, strain CIN8, active compounds read low 1 | locus YER015W, strain faa2, active compounds read low 1 | locus YER016W, strain bim1, active compounds read low 0.997 | locus YER110C, active compounds read low 1.03 | locus YER111C, strain swi4, active compounds read low 0.982 | locus YER155C, strain BEM2 (second series), active compounds read low 0.979 | locus YER155C, strain BEM2, active compounds read low 0.992 | locus YER167W, strain BCK2, active compounds read low 1 | locus YFR010W, strain ubp6, active compounds read low 0.959 | locus YGL078C, strain dbp3, active compounds read low 1.03 | locus YGL086W, strain mad1, active compounds read low 0.991 | locus YGL167C, strain pmr1, active compounds read low 0.973 | locus YGL173C, strain kem1, active compounds read low 0.982 | locus YGL227W, strain vid30, active compounds read low 0.996 | locus YGL240W, strain doc1, active compounds read low 1.02 | locus YGL248W, strain PDE1, active compounds read low 1 | locus YGL253W, strain hxk2, active compounds read low 0.999 | locus YGR078C, strain PAC10, active compounds read low 0.998 | locus YGR135W, strain pre9, active compounds read low 1.01 | locus YGR252W, strain gcn5, active compounds read low 0.971 | locus YHR013C, strain ard1, active compounds read low 1.01 | locus YHR027C, strain rpn1, active compounds read low 0.993 | locus YHR030C, strain SLT2, active compounds read low 0.999 and 0.973 | locus YHR079C, strain IRE1 (second series), active compounds read low 1.02 | locus YHR079C, strain IRE1, active compounds read low 0.973 | locus YHR094C, strain hxt1, active compounds read low 1.03 | locus YHR129C, strain ARP1, active compounds read low 0.996 | locus YHR142W, strain chs7, active compounds read low 0.971 | locus YHR200W, strain rpn10, active compounds read low 1.03 | locus YIL066C, strain RNR3, active compounds read low 1 | locus YIL073C, strain SPO22, active compounds read low 1.03 | locus YIL125W, strain kgd1, active compounds read low 1.01 | locus YIR030C, strain dcg1, active compounds read low 1.03 | locus YJL092W, strain hpr5, active compounds read low 0.987 | locus YJL095W, strain BCK1 (second series), active compounds read low 0.991 | locus YJL095W, strain BCK1, active compounds read low 1 and 0.969 | locus YJL115W, strain asf1, active compounds read low 0.969 | locus YJL129C, strain trk1, active compounds read low 0.996 | locus YJL134W, strain LCB3, active compounds read low 1 | locus YJL154C, strain vps35, active compounds read low 0.985 | locus YJL164C, strain tpk1, active compounds read low 0.954 | locus YJL166W, strain qcr8, active compounds read low 1.01 | locus YJL168C, strain set2, active compounds read low 1.02 | locus YJL187C, strain SWE1 (second series), active compounds read low 0.998 | locus YJL187C, strain SWE1, active compounds read low 0.994 | locus YJR043C, strain POL32, active compounds read low 0.982
